According to PubChem BioAssay (Tox21):
Records with an inconclusive call do not appear. The source made the active and inactive calls. Unless noted, calls come from the whole dose curve; as a rule, active = well fitted curve in the direction sought with a large enough effect in the repeat runs; inconclusive = weak or mixed curves; inactive = no such curve, though single readings can be large; an effect the other way counts as inactive or inconclusive.

Assays:
[1] = A CellTox Green Cytotoxicity Assay to monitor cytotoxicity in HEK293 cells - 32 hour (AID 1224881); note: nearly all actives have a fitted effect of over 40% in size
In short: (§1)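 Dead-cell fluorescence measured kinetically: asymmetric cyanine dye, HEK293, 600 cells/well, 5 h settle, 23 nL cpd/DMSO, 37 C, reads 0–40 h every 8 h.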

[2] = A CellTox Green Cytotoxicity Assay to monitor cytotoxicity in HepG2 cells - 0 hour (AID 1224882); note: nearly all actives have a fitted effect of over 35% in size
In short: (§2)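 First, HepG2 cells (600/well) mixed with reagent were plated; second, after 5 h at 37 C they received compounds via pintool; third, fluorescence was measured at 0 h through 40 h at 8 h intervals.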

[3] = A CellTox Green Cytotoxicity Assay to monitor cytotoxicity in HepG2 cells - 32 hour (AID 1224883); note: nearly all actives have a fitted effect of over 50% in size
In short: as §2

[4] = A CellTox Green Cytotoxicity Assay to monitor cytotoxicity in HEK293 cells - 8 hour (AID 1224884); note: nearly all actives have a fitted effect of over 35% in size
In short: as §1

[5] = qHTS RealTime-Glo MT Cell Viability Assay in HepG2 cells - 16 hour (AID 1224885); note: nearly all actives have a fitted effect of over 50% in size
In short: (§3)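 Tox21 10K library screened in qHTS format on HepG2 cells carrying RealTime-Glo reagents. Compounds were added after a 5 h preincubation, and the luminescent signal from continuous culture was measured repeatedly during 40 h treatment.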

[6] = qHTS RealTime-Glo MT Cell Viability Assay in HEK293 cells - 8 hour (AID 1224887); note: top concentration of the series differs between compounds; nearly all actives have a fitted effect of over 50% in size
In short: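 600 HEK293 cells per well, dispensed already mixed with RealTime-Glo MT reagents. Compound dosing came 5 h later. The same wells were read for luminescence at 0, 8, 16, 24, 32 and 40 h of exposure at 37 C.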

[7] = qHTS RealTime-Glo MT Cell Viability Assay in HepG2 cells - 0 hour (AID 1224889); note: nearly all actives have a fitted effect of over 50% in size
In short: as §3

[8] = A CellTox Green Cytotoxicity Assay to monitor cytotoxicity in HepG2 cells - 8 hour (AID 1224890); note: nearly all actives have a fitted effect of over 45% in size
In short: as §2

[9] = qHTS assay to identify small molecule antagonists of the estrogen receptor alpha (ER-alpha) signaling pathway using the BG1 cell line in the presence of 0.1 nM 17-beta-estradiol - cell viability counter screen (AID 1259241); note: nearly all actives have a fitted effect of over 40% in size
In short: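 Following 5 days in phenol red-free medium with charcoal-stripped serum, VM7Luc4E2 cells received test compounds alongside 0.1 nM 17beta-estradiol (final) at 37C for 22 hr. Live cells were then quantified via protease-substrate fluorescence.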

[10] = qHTS assay to identify small molecule antagonists of the androgen receptor (AR) signaling pathway using the MDA cell line in the presence of 0.5 nM R1881 - cell viability counter screen (AID 1259242); note: nearly all actives have a fitted effect of over 45% in size
In short: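 qHTS format. MDA-kb2 (MMTV-luc, AR/GR responsive) + cpd + 0.5 nM R1881 final, 16 hr 37C/0% CO2 → CellTiter-Fluor 30 min → fluorescence intensity.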

[11] = target: Androgen receptor (Homo sapiens) (UniProt P10275); experiment: qHTS assay to identify small molecule antagonists of the androgen receptor (AR) signaling pathway using the MDA cell line in the presence of 0.5 nM R1881 (AID 1259243); note: nearly all actives have a fitted effect of over 50% in size
In short: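 Antagonist mode quantitative HTS in MDA-kb2 MMTV-luciferase cells, agonist R1881 at 0.5 nM final, 16 hr exposure at 37C and 0% CO2, luminescent detection.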

[12] = qHTS assay to identify small molecule phospholipidosis (PLD) inducers (AID 1259344; active = well fitted curve in the direction sought with a large enough effect; an effect the other way counts as inactive or inconclusive)
In short: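 Read-out is LipidTOX Red fluorescence (ex 595/em 615) imaged in HepG2 cells after 24 h compound exposure at 37 C, with Hoechst nuclear counterstain (ex 352/em 461) allowing per-cell normalisation.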

[13] = qHTS assay to identify small molecule HDAC inhibitors (AID 1259364); note: potency is the fitted concentration of half-maximal effect;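 note: wild-type HCT-116 cells with endogenous class I/II HDAC activity; nearly all actives have a fitted effect of over 45% in size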
In short: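 Quantitative high-throughput format: overnight-seeded HCT-116 cells got compounds for 2 hr at 37C; HDAC-Glo I/II reagent added, 30 min RT, luminescence measured.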

[14] = qHTS assay to identify small molecule HDAC inhibitors - cell viability counter screen (AID 1259365)
In short: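 HCT-116 wild-type, overnight attachment; 2hr drug exposure, 37C; CellTiter-Glo luminescent ATP readout after 30min RT.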

[15] = qHTS assay to identify small molecule agonists of the sonic hedgehog signaling (Shh) pathway - cell viability counter screen (AID 1259366); note: nearly all actives have a fitted effect of over 50% in size
In short: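 Compounds in DMSO were pin-transferred onto 3T3 Gli1-Luc cells that had settled 4hr; plates then stood 24hr at 37C and 5% CO2. One hour before the end, CellTiter-Fluor was added and fluorescence recorded.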

[16] = qHTS assay to identify small molecule antagonists of the sonic hedgehog signaling (Shh) pathway - cell viability counter screen (AID 1259367); note: nearly all actives have a fitted effect of over 55% in size
In short: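 Fluorescence read-out (CellTiter-Fluor, 1 hr at 37C) taken after 23 hr compound treatment of 3T3 Gli1-Luc cells stimulated with conditioned medium. Cells were seeded at 2,000 per well and pre-incubated 4 hr.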

[17] = qHTS assay to identify small molecule agonists of the sonic hedgehog signaling (Shh) pathway (AID 1259368; calls by dose curve;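 note: NIH/3T3-derived 3T3Gli1-Luc cells carrying a stable Gli1-driven firefly luciferase reporter; series mostly up to about 92 µM; nearly all actives have a fitted effect of over 15% in size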)
In short: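 Quantitative high-throughput format using a Gli1-driven firefly luciferase reporter line derived from NIH/3T3 cells. After a 24 hr compound treatment at 37 C and 5% CO2, luminescence reported Gli1 response element activity.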

[18] = qHTS RealTime-Glo MT Cell Viability Assay in HEK293 cells - 24 hour (AID 1224886)
In short: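 Luminescence generated by NanoLuc from substrate produced by living HEK293 cells served as the viability signal. Each value reflects the reading at its stated time point during continuous 40 h compound exposure at 37 C.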

[19] = A CellTox Green Cytotoxicity Assay to monitor cytotoxicity in HEK293 cells - 16 hour (AID 1224888); note: nearly all actives have a fitted effect of over 35% in size
In short: as §1

[20] = target: Estrogen receptor (Homo sapiens) (UniProt P03372); experiment: qHTS assay to identify small molecule antagonists of the estrogen receptor alpha (ER-alpha) signaling pathway using the BG1 cell line in the presence of 0.1 nM 17-beta-estradiol (AID 1259244); note: nearly all actives have a fitted effect of over 50% in size
In short: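 Reporter is a stably transfected luciferase under four estrogen responsive elements in VM7Luc4E2 cells expressing native full-length ER-alpha; inhibition of 0.1 nM (final) 17beta-estradiol-driven signal over 22 h is read by luminescence.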

Measured: Potency

Estrogen receptor (Homo sapiens), sequence (P03372 whole entry, looked up): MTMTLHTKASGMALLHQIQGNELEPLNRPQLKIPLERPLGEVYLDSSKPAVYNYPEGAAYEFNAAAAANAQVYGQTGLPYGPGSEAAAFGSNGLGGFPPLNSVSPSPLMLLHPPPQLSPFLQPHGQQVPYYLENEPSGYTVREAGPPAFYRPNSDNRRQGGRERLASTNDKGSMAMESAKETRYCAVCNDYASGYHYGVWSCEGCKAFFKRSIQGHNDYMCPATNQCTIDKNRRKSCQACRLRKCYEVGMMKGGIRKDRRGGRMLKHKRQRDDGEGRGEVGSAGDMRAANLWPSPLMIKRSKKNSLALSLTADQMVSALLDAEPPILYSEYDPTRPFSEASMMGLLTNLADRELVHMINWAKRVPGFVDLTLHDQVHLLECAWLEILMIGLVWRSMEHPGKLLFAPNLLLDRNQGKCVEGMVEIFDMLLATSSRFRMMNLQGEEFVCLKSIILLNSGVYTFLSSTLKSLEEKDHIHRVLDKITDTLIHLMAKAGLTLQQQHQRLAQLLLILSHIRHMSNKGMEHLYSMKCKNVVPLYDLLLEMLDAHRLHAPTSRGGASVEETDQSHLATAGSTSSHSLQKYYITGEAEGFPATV
Androgen receptor (Homo sapiens), sequence (P10275 whole entry, looked up): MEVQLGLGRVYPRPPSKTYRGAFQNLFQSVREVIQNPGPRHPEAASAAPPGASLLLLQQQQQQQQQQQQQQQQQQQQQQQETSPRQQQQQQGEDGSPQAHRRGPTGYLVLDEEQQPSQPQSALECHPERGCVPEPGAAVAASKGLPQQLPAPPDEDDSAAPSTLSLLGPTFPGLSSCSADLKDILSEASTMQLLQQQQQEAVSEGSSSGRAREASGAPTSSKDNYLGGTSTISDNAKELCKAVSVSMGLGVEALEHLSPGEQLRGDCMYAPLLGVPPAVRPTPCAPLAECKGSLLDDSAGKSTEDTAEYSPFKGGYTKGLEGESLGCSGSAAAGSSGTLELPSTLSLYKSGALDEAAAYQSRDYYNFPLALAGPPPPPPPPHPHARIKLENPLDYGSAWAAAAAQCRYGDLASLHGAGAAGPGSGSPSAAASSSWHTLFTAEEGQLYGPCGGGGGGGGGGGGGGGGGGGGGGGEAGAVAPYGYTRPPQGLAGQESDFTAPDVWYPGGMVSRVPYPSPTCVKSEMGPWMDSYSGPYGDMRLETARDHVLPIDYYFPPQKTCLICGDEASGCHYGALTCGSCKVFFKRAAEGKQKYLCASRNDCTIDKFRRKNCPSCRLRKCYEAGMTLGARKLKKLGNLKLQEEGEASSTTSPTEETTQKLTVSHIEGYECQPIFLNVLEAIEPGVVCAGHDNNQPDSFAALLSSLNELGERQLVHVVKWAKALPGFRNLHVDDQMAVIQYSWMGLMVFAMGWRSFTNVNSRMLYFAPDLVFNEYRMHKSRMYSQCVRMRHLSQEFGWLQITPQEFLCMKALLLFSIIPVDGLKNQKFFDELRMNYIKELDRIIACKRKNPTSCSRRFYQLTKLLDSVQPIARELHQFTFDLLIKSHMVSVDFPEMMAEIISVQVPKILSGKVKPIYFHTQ

C#C[C@]1(O)C=C[C@H]2[C@@H]3CCC4=CC(=O)CC[C@@H]4[C@H]3CC[C@@]21CC
inactive: [1] | [2] | [3] | [4] | [5] | [6] | [7] | [8] | [9] | [10] | [11] | [12] | [13] | [14] | [15] | [16] | [17]

CC1CCCCC1NC(=O)Nc1ccccc1 (stereo unspecified)
inactive: [1] | [2] | [3] | [4] | [18] | [19] | [7] | [8] | [9] | [10] | [14] | [15] | [16] | [17]

c1coc(-c2nc3ccccc3[nH]2)c1
active: [13] 611 nM
inactive: [1] | [2] | [3] | [4] | [5] | [19] | [7] | [8] | [9] | [14] | [15] | [17]

[O]=[Cd]
inactive: [1] | [2] | [3] | [4] | [18] | [6] | [19] | [7] | [8] | [9] | [10] | [12] | [13] | [14] | [15] | [16] | [17]

C=C(C)CN(CC)c1c([N+](=O)[O-])cc(C(F)(F)F)cc1[N+](=O)[O-]
inactive: [1] | [2] | [3] | [4] | [5] | [19] | [8] | [9] | [20] | [13] | [16] | [17]

Cc1cc(C)c(C(=O)P(=O)(C(=O)c2c(C)cc(C)cc2C)c2ccccc2)c(C)c1
inactive: [1] | [2] | [3] | [4] | [18] | [6] | [19] | [7] | [8] | [9] | [10] | [20] | [13] | [14] | [15] | [16] | [17]

COc1cc(OC)nc(NC(=O)NS(=O)(=O)c2ncccc2OCC(F)(F)F)n1
inactive: [1] | [2] | [3] | [4] | [6] | [19] | [7] | [8] | [9] | [10] | [20] | [13] | [14] | [15] | [16]

CC(C)(C)OC(=O)c1ncn2c1[C@@H]1CCCN1C(=O)c1c(Br)cccc1-2
inactive: [1] | [2] | [3] | [4] | [5] | [6] | [7] | [8] | [9] | [10] | [12] | [13] | [14] | [15] | [16] | [17]

O=C(O)c1cccc(Cl)c1
inactive: [1] | [2] | [3] | [4] | [18] | [6] | [19] | [7] | [9] | [10] | [20] | [13] | [15] | [16] | [17]
